Only some compounds are listed: those with a hit (about 10% of all), similar ones and a draw of the others.
JMJD2A Tudor: blocks the human JMJD2A Tudor domain; O75164; AlphaScreen JMJD2A-Tudor / H3K4me3 peptide binding; Potency, µM (titrated, usually from 114 µM), usual class: inhibitors; 4.4% of 390,000 active; AID 504339; also: nearly all actives have a fitted effect of over 50% in size
Target sequence (O75164 whole entry, looked up, the tested form may be a part): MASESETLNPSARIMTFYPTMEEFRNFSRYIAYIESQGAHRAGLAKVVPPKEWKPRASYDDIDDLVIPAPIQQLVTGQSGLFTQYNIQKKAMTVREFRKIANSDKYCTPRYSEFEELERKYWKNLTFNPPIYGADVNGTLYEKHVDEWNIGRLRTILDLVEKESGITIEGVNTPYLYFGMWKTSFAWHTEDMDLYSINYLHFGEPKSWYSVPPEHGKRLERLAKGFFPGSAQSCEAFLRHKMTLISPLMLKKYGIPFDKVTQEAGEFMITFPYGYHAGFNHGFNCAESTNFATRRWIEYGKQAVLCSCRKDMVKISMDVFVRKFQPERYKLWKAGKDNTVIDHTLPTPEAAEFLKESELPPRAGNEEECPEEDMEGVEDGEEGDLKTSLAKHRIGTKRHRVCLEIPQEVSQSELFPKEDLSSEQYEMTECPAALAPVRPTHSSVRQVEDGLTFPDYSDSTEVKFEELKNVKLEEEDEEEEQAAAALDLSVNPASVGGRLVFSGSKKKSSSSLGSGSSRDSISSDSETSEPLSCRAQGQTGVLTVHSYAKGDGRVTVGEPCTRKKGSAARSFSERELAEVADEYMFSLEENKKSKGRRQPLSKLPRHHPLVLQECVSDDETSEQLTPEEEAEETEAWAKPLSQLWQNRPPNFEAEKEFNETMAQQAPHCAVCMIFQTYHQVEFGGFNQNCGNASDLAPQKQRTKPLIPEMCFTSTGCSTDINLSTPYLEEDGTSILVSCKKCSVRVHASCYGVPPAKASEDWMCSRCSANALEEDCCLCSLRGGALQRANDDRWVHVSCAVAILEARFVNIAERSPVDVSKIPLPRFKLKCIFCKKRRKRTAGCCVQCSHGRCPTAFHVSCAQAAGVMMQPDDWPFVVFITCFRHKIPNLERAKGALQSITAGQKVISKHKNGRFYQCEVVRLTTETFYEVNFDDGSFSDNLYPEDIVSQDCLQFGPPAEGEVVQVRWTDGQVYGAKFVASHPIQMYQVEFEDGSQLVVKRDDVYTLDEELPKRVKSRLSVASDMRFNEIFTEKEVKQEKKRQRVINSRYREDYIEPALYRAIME
BAZ2B block: BAZ2B (human) inhibition. Potency, µM (doses to about 114 µM), usual class: inhibitors. Q9UIF8. 4.4% of 360,000 active. AlphaScreen BAZ2B-H3K14Ac peptide displacement. AID 504333; also: nearly all actives have a fitted effect of over 60% in size
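Inhibition is scored as reduced AlphaScreen emission. The BAZ2B/b-H3(5-23)K14Ac complex (50 nM each) in PBS pH 7.4, 0.01% Tween-20 meets compound (up to 110 uM) for 30 min at RT before bead addition.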
HP1b chromo inh: HP1-beta chromodomain-methylated histone interaction inhibition | P83916 | AlphaScreen HP1-beta / biotin-H3K9me3 peptide binding | Potency, µM (doses to about 114 µM), most hits filed as inhibitors | 0.56% of 390,000 active | AID 540317; also: nearly all actives have a fitted effect of over 70% in size
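AlphaScreen: HP1-beta (50 nM) preformed 30 min with biotin-H3(1-18)K9me3 peptide (50 nM) in PBS pH 7.4, 0.01% Tween-20. Compound added for 30 min at RT, then streptavidin donor/nickel chelate acceptor beads (10 ug/mL) for 30 min.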
Six1-Eya2 blk: inhibitors of human Six1/Eya2 interaction. Q15475+O00167. AlphaScreen GST-Six1/His-Eya2 binding, biochemical; stronger effect = lower value. activity change, % (no concentration beside the values). 0.56% of 360,000 active; in the data active = activity change below about -65%; inconclusive = mostly about -30% to -63%
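Six1/Eya2 binding was read as AlphaScreen signal after compounds were pinned into GST-Six1 plus His-tagged Eya2 (5X stock 250/500 nM) in pH 8.0 Tris/NaCl/TCEP buffer, beads added, then incubated 1 h, 37 C, dark.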
G9a inh: inhibitors of human histone lysine methyltransferase G9a | Potency, µM (titrated, usually from 102 µM), hits mostly inhibitors | 8.8% of 350,000 active | G9a H3K9 monomethylation, AlphaScreen, 2 h; also: nearly all actives have a fitted effect of over 75% in size
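Quantitative HTS format: methyltransferase activity on a biotin-tagged H3K9 peptide is measured by AlphaScreen, using a rabbit anti-monomethyl-H3K9 antibody with streptavidin donor and anti-IgG acceptor beads. Final levels are 20 nM enzyme, 500 nM peptide, 20 uM SAM; 2 h RT.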
CtBP-E1A blk: inhibitors of CtBP/E1A interaction. AID 651724. activity change, % (concentration not given with the values). 0.49% of 340,000 active. AlphaScreen GST-E1A/His-CtBP binding, 1536-well; stronger effect = lower value; in the data active = activity change below about -65%; inconclusive = mostly about -30% to -63%
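Protein mix (5X: 125 nM each GST-E1A, His-CtBP) was incubated with pinned compound 2 h at 37 deg C in dark, in 50 mM Tris pH 8.0 buffer with 300 mM NaCl. Glutathione donor and nickel acceptor beads followed; AlphaScreen signal read after 1 h.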
Each line names hits and unclear results; the compound was inactive in the other large screens. Unless noted, calls follow the shape of the dose curve; as a rule, active = well fitted inhibition curve with a large enough effect; inconclusive = small, poorly fitted or top-dose-only effect; inactive = no such curve, though single readings can be large or run the other way.

Clc1ccc(OCc2nn3c(C4CCCCC4)nnc3s2)cc1	G9a inh 8.9µM
CCOC(=O)N1CCN(C(=O)c2ccc3c(c2)N(CC)CCS3)CC1	G9a inh 35.5µM
COc1ccc(/C=C(\NC(=O)c2ccccc2)C(=O)NC2CCCCC2)cc1	none (no result: Six1-Eya2 blk, CtBP-E1A blk)
Cc1cccc(OC(=O)CSc2nnc(CNC(=O)c3ccccc3)o2)c1C	none (no result: Six1-Eya2 blk, CtBP-E1A blk)
COc1ccc(C(=O)[C@H]2[C@H]3C(=O)N(c4ccc(C)cc4)C(=O)[C@H]3C3C=CC=NN32)cc1 (some centres undefined)	BAZ2B block 40µM (no result: G9a inh)
Cc1cc(C)nc(OC(C(=O)O)C(OCCC(C)C)(c2ccccc2)c2ccccc2)n1 (centres undefined)	none (no result: CtBP-E1A blk)
CC1(C(=O)Nc2cnc3ccccc3c2)CCN1Cc1ccccc1OC(F)F (centres undefined)	none (no result: JMJD2A Tudor, BAZ2B block, HP1b chromo inh, G9a inh)
COc1ccccc1C(=O)NNC(=O)C12CC3CC(CC(C3)C1)C2	G9a inh inconclusive
CCN(CC)c1ccc(/C=N\N2CCN(Cc3ccc(C)cc3)CC2)cc1	JMJD2A Tudor 22µM, BAZ2B block 18µM, HP1b chromo inh 20µM, Six1-Eya2 blk -66, G9a inh 7.1µM, CtBP-E1A blk inconclusive
OC(COc1ccc(Cl)cc1)CN1CCC(Cc2ccccc2)CC1 (centres undefined)	G9a inh 28µM
Cc1n[nH]c(C)c1NC(=O)CSc1nnnn1-c1cccc(F)c1	none (no result: BAZ2B block, G9a inh)
O=C(COc1ccc(/C=C\[N+](=O)[O-])cc1)N1CCOCC1	G9a inh 10µM (no result: CtBP-E1A blk)
Cc1ccc(/C=C(\CCC(=O)O)c2nc3ccccc3s2)cc1[N+](=O)[O-]	none
CCOC(=O)N1CCN(C(=O)CCCCCn2c(=S)[nH]c3ccsc3c2=O)CC1	JMJD2A Tudor 79µM, G9a inh 18µM
O=[N+]([O-])c1ccc(F)c(CN2CCN(c3ncc(Cc4ccccc4)cn3)CC2)c1	none (no result: JMJD2A Tudor, BAZ2B block, HP1b chromo inh, G9a inh)
N#Cc1c(-c2ccccc2)nc(-c2ccncc2)[nH]c1=O	none (no result: CtBP-E1A blk)
Cc1ccc(-c2cc(C(=O)Nc3ccccc3C)c3ccccc3n2)o1	JMJD2A Tudor 79.4µM, G9a inh 1.78µM
Cc1ccc(-c2csc(=S)[nH]2)cc1	BAZ2B block inconclusive, G9a inh 12.6µM
N#Cc1ccccc1OCC(=O)N1CC(=O)Nc2ccccc21	none (no result: JMJD2A Tudor, BAZ2B block, HP1b chromo inh, G9a inh)
O=C(CC1OCC2CCCN2C1=O)Nc1ccc([N+](=O)[O-])cc1 (centres undefined)	G9a inh 8.9µM
CCOC(=O)C1=C(C)N(c2ccccc2)C(=O)C1CC(=O)O (centres undefined)	G9a inh 18µM
O=C(NCCCN1CCN(c2ccc(F)cc2)CC1)Nc1ccccc1Cl	BAZ2B block inconclusive, G9a inh inconclusive (no result: Six1-Eya2 blk, CtBP-E1A blk)
CNC(=S)Nc1cccc([N+](=O)[O-])c1	G9a inh inconclusive
CC(=O)CC(=O)NC1CCc2ccccc21 (centres undefined)	none (no result: BAZ2B block, G9a inh)
Cc1nn(C)c2ncc(C(=O)c3ccccc3O)cc12	G9a inh inconclusive
CCOC(=O)CC(=O)CSc1nc2c(cc1C#N)CCCCC2	JMJD2A Tudor 50µM, G9a inh 7.9µM
COC(=O)CN1C(C(=O)c2ccccc2)=C(OC(=O)c2ccc(C)cc2)c2ccccc2S1(=O)=O	none (no result: Six1-Eya2 blk, CtBP-E1A blk)
CCCCC(=O)Nc1cccc(NC(=S)NC(=O)C(C)C)c1	JMJD2A Tudor inconclusive, G9a inh 28µM
CSc1nc2c(C)c(C)c(C)c(C)c2[nH]1	none (no result: G9a inh)
Cc1c(Cl)ccc2c1NC(=O)[C@]21[C@@H]2C(=O)N(Cc3ccccc3)C(=O)[C@@H]2[C@@H]2CCCN21	G9a inh 44.7µM
Cc1c(C(=O)Nc2nc(-c3ccccn3)cs2)oc2ccccc12	JMJD2A Tudor inconclusive, BAZ2B block 35µM, HP1b chromo inh inconclusive, Six1-Eya2 blk -73, G9a inh inconclusive, CtBP-E1A blk -86
CC1(C)CC(=O)C(N=Nc2ccc(Br)cc2)=C(O)C1	none
Cc1ccc(NC(=O)c2ccc(NCCN)c([N+](=O)[O-])c2)cc1	none
O=c1c2ccccc2sn1-c1cc(S(=O)(=O)N2CCOCC2)ccc1N1CCCC1	JMJD2A Tudor 22.4µM, BAZ2B block 14.1µM, G9a inh inconclusive
COc1ccccc1OCCOCCN1CCCC1	JMJD2A Tudor 50µM, HP1b chromo inh inconclusive, G9a inh 25µM

Screens deposited in PubChem BioAssay by National Center for Advancing Translational Sciences (NCATS).
